# From PubChem BioAssay
# Sampled rows, rich in hits. Any-hit rate of the full collection: about 1.6%.
# PfHsp40 rescue – rescue of PfHsp40-mediated yeast toxicity; 340,000 compounds, 0.68% hits; AID 504582; S. cerevisiae expressing PfHsp40, growth rescue, ATP luminescence; growth rescue, % at 12.5 µM; in the data active = growth rescue above about 28%, passing the limit was not always enough; inconclusive = no clear call, values can overlap the other calls;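 also: yeast W303a lacking pdr1 and pdr3 grown in galactose medium; growth measured after three days at 30 °C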
# SSB-PriA inh – K. pneumoniae PriA-SSBct interaction inhibition; AlphaScreen SSBct-PriA binding, biotinylated peptide; inhibition, % at 33 µM; 430,000 compounds, 0.6% hits; AID 1272365; in the data active = inhibition mostly above about 37%, no sharp cut-off; inactive = mostly below about 20%;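 also: plate controls were negative control peptide for no effect and reference peptide for full effect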
# PrP 5UTR inh – inhibition of PrP 5' UTR reporter expression; cell-based PrP 5' UTR mRNA reporter, plate reader; inhibition, % (test concentration not listed); 340,000 compounds, 0.35% hits; AID 488862; in the data active = inhibition above about 52%; also: 0 = median of the neutral control wells
# PrPC TRFRET – cell surface PrPC inhibition, primary TR-FRET screen; P04156; TR-FRET read-out; inhibition, % at 13.8 µM; 370,000 compounds, 0.43% hits; in the data active = inhibition above about 24%; also: 0% = median of the test wells and 100% = reference compound wells
# BH1578 lux ind – quorum light induction in luxS cqsA deficient V. cholerae. V. cholerae BH1578 lux reporter, luminescence, 6 h. activation, % at 18.7 µM. 350,000 compounds, 0.16% hits. AID 588436; in the data active = activation mostly above about 9.7%, no sharp cut-off; inconclusive = no clear call, values can overlap the other calls; inactive = mostly below about 3.7%
# SARS 3CLpro inh – SARS-CoV 3CLpro protease inhibition | P0C6X7 | recombinant SARS-CoV 3CLpro, quenched FRET peptide cleavage | inhibition, % at 6 µM | 290,000 compounds, 0.14% hits | AID 1706; in the data active = inhibition above about 12%
# * hit, by the source's call; i = inactive; ? = inconclusive; · = no result given.
SMILES,PfHsp40 rescue,SSB-PriA inh,PrP 5UTR inh,PrPC TRFRET,BH1578 lux ind,SARS 3CLpro inh
Cc1csc(C(=O)NCCC(O)c2cccc3ccccc23)c1 (configuration not stated),·,8,·,·,·,·
CCN1CCCc2cc(CCNC(=O)c3ccc4c(c3)OCO4)ccc21,·,65*,·,·,·,·
CCOC(=O)C1CCN(C2=NC(=O)/C(=C/c3ccc(Cl)cc3)S2)CC1,1,-7,3,2,-1,8
N#C/C(=C(/O)CCl)c1nc2ccccc2[nH]1,0,-13,-16,27*,-1,5
O=C(COC(=O)c1ccc([N+](=O)[O-])o1)NCCCc1ccccc1,45*,-4,-3,-29,i,·
NS(=O)(=O)c1ccc(N=Cc2ccc(OC(=O)c3ccccn3)cc2)cc1,·,16,·,·,·,·
CC(=O)CSc1nc(N)c(C#N)c(-c2cccs2)c1C#N,0,-12,-14,-8,i,3
Cc1cc(O)c2c(c1)C(=O)C13C(=C2O)C(=O)[C@H]2[C@@H](O)[C@@H]1[C@H]1[C@H](O)[C@@H]3C(=O)C3=C(O)c4c(O)cc(C)cc4C(=O)C312 (some centres not stated),282*,-3,-23,·,-1,·
Cn1cnc(S(=O)(=O)NCc2cc(C3CC3)n(C3CCCC3)n2)c1,·,11,·,·,·,·
Cc1ccc(N2CC(C(=O)NCCn3cccnc3=O)CC2=O)cc1C (configuration not stated),·,41,·,·,·,·
C=C(C)C(=O)Nc1cccc(C2=NOC3(C2)C[C@@H](C(N)=O)N(C(=O)c2ccc(OC)cc2)C3)c1 (some centres not stated),-1,48*,-22,·,-1,·
Cc1ccc(C(=O)NCC#N)cc1,1,-9,-9,2,i,-1
CCOC(=O)C1CCN(C2CC(=O)N(c3cccc(Cl)c3)C2=O)CC1 (configuration not stated),176*,-5,-18,4,-2,1
S=C(Nc1ccccc1Cl)Nc1ccc(Cl)cc1Cl,1,-22,-12,2,0,4
CCOc1ccc(N)c([N+](=O)[O-])c1,·,39*,·,·,·,·
COc1cc(/C=N/NC(=O)c2cnccn2)cc(OC)c1OC,66*,·,-19,-8,i,-5
Cc1ccc(OCC(=O)Nc2nc(-c3ccccn3)cs2)c(C)c1,54*,4,-10,-3,-6,·
CN(C)CCN(C(=O)c1ccccc1[N+](=O)[O-])c1nc2ccc(Br)cc2s1,·,47*,·,·,·,·
CCCCCCCCSCc1ccc(O)c2ncccc12,·,73*,·,·,·,·
COc1cccc(CNc2ccc3[nH]c(=O)[nH]c3c2)c1OCc1ccccc1Cl,3,79*,-46,0,i,9
N#Cc1nc(COc2ccc(Cl)cc2)oc1N1CCCCCC1,6,52*,-14,12,0,8
CC(C)(C)NC(=O)CN(C(=O)CCN1CCCc2ccccc21)C(C)(C)C,?,-6,-25,8,0,2
CSc1cccc(NC(=O)CSc2nccn3nc(-c4ccc(C)cc4)cc23)c1,·,11,·,·,·,·
CCCCCCCCNC(=O)CCNC(=O)c1ccc(C(C)(C)C)cc1,47*,-4,-6,-4,2,2
O=C(Nc1nc2ccc(S(=O)(=O)N3CCCCC3)cc2s1)c1ccc2ccccc2n1,·,-7,·,·,·,·
SMILES,PfHsp40 rescue,SSB-PriA inh,PrP 5UTR inh,PrPC TRFRET,BH1578 lux ind,SARS 3CLpro inh
Clc1cc2c(c3ncccc13)OCN(CCC1=CCCCC1)C2,·,95*,·,·,·,·
CCNc1ccc2noc3c2c1C(=O)c1ccccc1-3,1,40,-20,-105,-1,0
CN(C)c1ccc(CCCNC(=O)Cc2cccs2)cc1,·,7,·,·,·,·
CCc1ccccc1Nc1nc(-c2cccnc2)cs1,1,-3,-7,6,1,5
O=[N+]([O-])c1ccccc1-c1ccc(/C=N/n2cnnc2)o1,0,·,·,-17,-7,-5
O=C(NOC(=O)c1ccccc1)c1ccccc1,239*,-4,-11,2,-1,2
COc1ccc(Br)cc1CNc1ccc2[nH]c(=O)[nH]c2c1,2,39*,-17,7,-1,-2
O=C(CS(=O)(=O)c1ccc(F)cc1)NCCS(=O)(=O)c1ccccc1,-1,58*,-9,-1,-1,-1
Cc1cc(C)c2sc(N(CCCN(C)C)C(=O)c3ccc(S(=O)(=O)N(C)Cc4ccccc4)cc3)nc2c1,-1,49*,8,-11,i,·
Cc1nc2ccc(NC(=O)c3cccs3)cc2s1,37*,-1,-51,11,-5,-1
Cc1cccc(C(=O)Nc2ccc3c(c2)N(CCC(C)C)C(=O)C(C)(C)CO3)c1,·,9,·,·,·,·
CCOc1ccc(OCCNC(=O)c2cccs2)cc1,·,-4,·,·,·,·
CCCN1CCCc2cc(CCNC(=O)c3cccc(OC)c3OC)ccc21,·,24,·,·,·,·
Nc1nc(-c2cccc(-c3csc(N)n3)n2)cs1,·,114*,·,·,·,·
Cc1noc(C)c1C(=O)NC1CCC(Oc2cnccn2)CC1 (configuration not stated),·,-12,·,·,·,·
Cc1ccc(S(=O)(=O)/C(=C\c2ccccc2)NC(=NCc2ccccc2)c2ccccc2)cc1,·,-1,·,·,·,·
COC(=O)c1sc(-c2ccc(Cl)cc2)cc1NC(=O)CSCC(=O)O,1,-14,-13,-4,-1,-1
COc1ccc(OC)c(CNc2ccc(F)c(Cl)c2)c1,38*,4,-15,7,i,-2
CCOCC(=O)N1CCC(N2CCCC2=O)CC1,·,-13,·,·,·,·
COc1ccc(C(=O)Nc2ccccc2-c2nnn(CC(=O)NCc3ccco3)n2)cc1,-1,-14,-31,4,-1,-2
COc1cc(O)c(CC=C(C)C)c(O)c1C(=O)CCc1ccc(O)cc1,210*,-3,-11,3,0,·
CC1=C[C@H]2OC(=O)[C@@H](C)[C@H]2C[C@@H]2[C@H]1C[C@@H](O)[C@@]2(C)O,39*,-6,-21,-3,1,·
O=c1c([N+](=O)[O-])cccn1Cc1cccc(Br)c1,0,-6,-24,-32,46*,-4
CCCN1CCCc2cc(CCNC(=O)C(=O)Nc3ccccc3OCC)ccc21,·,58,·,·,·,·
O=C1ON=C(c2ccccc2)/C1=C/c1ccc(-c2ccccc2[N+](=O)[O-])o1,-1,-2,5,-7,0,15*
C/C(=C\C(=S)Nc1ccccc1)Nc1cccc2ccccc12,-2,20,-12,4,i,4
